In publication PMC7819943, “Rice protein-binding microarrays: a tool to detect cis-acting elements near promoter regions in rice”:
The full ranking holds about 68,000 sequences; the median of “fluorescence intensity (a.u.)” is about 9,100, and the highest 2% start at about 16,000. The full list was thinned out, with the highest values kept by preference.

What follows are sequences tested against OsWRKY34 (Oryza sativa, UniProt Q0JBA9 1-250) (assay: protein-binding microarray (RPBM); PBS, 2% BSA, 51.3 ng/ul salmon testes DNA, 50 uM zinc acetate, 200 nM TF, 25 C, 1 h; high values mean tight binding). Conditions: protein: recombinant; tags: N-terminal polyhistidine and DsRed monomer fusion (pET32a); label: CyDye5-dUTP incorporated in the synthesized complementary strand; 3' TTTTT single-stranded linker to array surface; dsDNA, one strand shown.
Chain of OsWRKY34 (Q0JBA9 entry or part of it): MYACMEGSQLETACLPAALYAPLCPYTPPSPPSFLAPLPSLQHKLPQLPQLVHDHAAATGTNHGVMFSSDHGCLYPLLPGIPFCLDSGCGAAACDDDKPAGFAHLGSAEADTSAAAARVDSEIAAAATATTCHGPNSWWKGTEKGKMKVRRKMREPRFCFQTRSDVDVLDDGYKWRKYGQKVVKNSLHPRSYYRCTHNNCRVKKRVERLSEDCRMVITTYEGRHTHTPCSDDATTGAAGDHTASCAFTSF
Procedure, shortened: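 The binding signal is fluorescence intensity per array feature (arbitrary units). Readings came from an Axon 4000B scanner after a washed, 2% BSA-blocked, double-stranded custom Agilent array had been incubated for 1 h at 25 °C with 200 nM protein and 50 µM zinc acetate. The protein was a Ni–NTA-purified transcription factor fused N-terminally to polyhistidine and DsRed, expressed in E. coli BL21-CodonPlus.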

Sequence | binding signal
TTGACGCCGTTGACTTTTCTAAACATATTTGACTATTCGTCGGAGTCACCTAGTGCAG | 22300 fluorescence intensity (a.u.)
TTGTGTTTGGGCGGGAGAATTTTTGGGGATAGATTTGCGCCGGAGTCACCTAGTGCAG | 18500 fluorescence intensity (a.u.)
CATCGCCTCCGCTTCTGCTTTTTTTTTTCTTTTTTCTCGTCGGAGTCACCTAGTGCAG | 10200 fluorescence intensity (a.u.)
TCTCGCCACCTTCGCCTCCATCTCATCGACCGCCCACTTCCGGAGTCACCTAGTGCAG | 12800 fluorescence intensity (a.u.)
ACTTCCCATTGTTGTTGCCATCGCCGCCGCCGCCGCCGCCCGGAGTCACCTAGTGCAG | 12200 fluorescence intensity (a.u.)
TTGCAAATGCAACCCTATTATGCCATCCTTTGTTATCCTGCGGAGTCACCTAGTGCAG | 9550 fluorescence intensity (a.u.)
ACTTCTTGCTGATCTTCTTGGACTGCTTTTGCACCTTCTTCGGAGTCACCTAGTGCAG | 9360 fluorescence intensity (a.u.)
TTTGCGGGTGGAGTTTTTTAAGTTTTTGGATTTCCTGTTTCGGAGTCACCTAGTGCAG | 11700 fluorescence intensity (a.u.)
ATATAGGGGTTGGTCTTCCACGTCAAATTTGGGGTAGATACGGAGTCACCTAGTGCAG | 10200 fluorescence intensity (a.u.)
GCATACATCTCTACTACCTGCATCTCCATCTCAAATCAAACGGAGTCACCTAGTGCAG | 10400 fluorescence intensity (a.u.)
ATATAAGGGATTTTGAGTTTTTGATTGCAACGTTTGACCACGGAGTCACCTAGTGCAG | 8550 fluorescence intensity (a.u.)
CGCCGTTGACTTTTTTAAAAATGTTTGACCGTTCCTCTTACGGAGTCACCTAGTGCAG | 20900 fluorescence intensity (a.u.)
ATGACATACTAATAGATGATACTATTGACTTTTTTTCTATCGGAGTCACCTAGTGCAG | 9980 fluorescence intensity (a.u.)
TTTTGAAATCCGCGCCTACTTTTTTCTTGTCTCTTCTGTGCGGAGTCACCTAGTGCAG | 8400 fluorescence intensity (a.u.)
TTGGTTGATTTTGATTGCTTTGCTCCTTTTCTGACTTGCTCGGAGTCACCTAGTGCAG | 9410 fluorescence intensity (a.u.)
CAGGTGGACGGCGGTGGTGGTGGTGGTGGTGGCGGCGATGCGGAGTCACCTAGTGCAG | 17000 fluorescence intensity (a.u.)
TATTTTCCGGATCGAATTGCCACGTAAGGGCCACATCAGTCGGAGTCACCTAGTGCAG | 8510 fluorescence intensity (a.u.)
AATGTGGGAGAAGGGGAGGAGAGAGGGGAGGGGAGGGGACCGGAGTCACCTAGTGCAG | 16500 fluorescence intensity (a.u.)
TTCATGGAACATTCACGTGGATCATTCTCTCTCTCTCTCTCGGAGTCACCTAGTGCAG | 8100 fluorescence intensity (a.u.)
GATATTGGAGGTGCATCTGTTAGGGTTCGGGTTCTCTCTACGGAGTCACCTAGTGCAG | 16700 fluorescence intensity (a.u.)
CCATCTGTCATATTTGTCATCGTTGACTTTTTTAAATATACGGAGTCACCTAGTGCAG | 13600 fluorescence intensity (a.u.)

Sequence | binding signal
ATGGCATTGAGCATTACAGTTGAATTTGTGTAGTTTTTAGCGGAGTCACCTAGTGCAG | 8390 fluorescence intensity (a.u.)
ACTTATTTTAGTTTGACTTGATTTTTCATCAAATGTTTTTCGGAGTCACCTAGTGCAG | 10400 fluorescence intensity (a.u.)
GCATCCTTTTCATTGGCCTTTGCGTGTAATTTGGGGCATGCGGAGTCACCTAGTGCAG | 9230 fluorescence intensity (a.u.)
TTTTAGCACATGTTGACCGTTCGTCTTATTCAAAAAATTTCGGAGTCACCTAGTGCAG | 9160 fluorescence intensity (a.u.)
AATTCCGGTGGTTCACCGCCGGTGAGGGTTGGAGGAGGGGCGGAGTCACCTAGTGCAG | 8160 fluorescence intensity (a.u.)
TTACTCTACTCATTTAGCTTTTGGTTGGTTGGTTCCCTTCCGGAGTCACCTAGTGCAG | 14400 fluorescence intensity (a.u.)
GTTGGTTGGCTGTTCCTTGCTTTCATCCAGCTAGCTACTGCGGAGTCACCTAGTGCAG | 10500 fluorescence intensity (a.u.)
CTCTCTCCAATCTCCATCTCTCTGTCTGATTTGTAATCTTCGGAGTCACCTAGTGCAG | 16500 fluorescence intensity (a.u.)
TAGCTCCAGTATTAATTTCTTTCCATCCTCCATTTTCTTGCGGAGTCACCTAGTGCAG | 9120 fluorescence intensity (a.u.)
CATGCCAGGTGTTGGGCCTCATCGTCGGCCGCTTAGTATCCGGAGTCACCTAGTGCAG | 8380 fluorescence intensity (a.u.)
GCATCCGTGTCCTTTGCCGAAGCCGAAGGCCCGCTCTCTCCGGAGTCACCTAGTGCAG | 8900 fluorescence intensity (a.u.)
CGCGCCATCTCCATGTCATCGTCGTCGTCTGTGTCCCCTTCGGAGTCACCTAGTGCAG | 10700 fluorescence intensity (a.u.)
GGGCCCCAGTCAGGGTGCGGGGCCACGGAGGGGTCGGGGACGGAGTCACCTAGTGCAG | 9260 fluorescence intensity (a.u.)
CAAGATGGGTCGGGTTGGGTGGGGTTACTCGCACTAGCACCGGAGTCACCTAGTGCAG | 22300 fluorescence intensity (a.u.)
GCCCCGAGCCGAGACCGCTGGATAATGCAGCGCTTCTTACCGGAGTCACCTAGTGCAG | 20100 fluorescence intensity (a.u.)
TATTGGAACTATTACGACCACATGCTCTCTTCCTACTCTCCGGAGTCACCTAGTGCAG | 9770 fluorescence intensity (a.u.)
CCCAAATCCATCCAGCCCGTCGCCGCCCGCCGCCCGCCGCCGGAGTCACCTAGTGCAG | 8860 fluorescence intensity (a.u.)
GTGGAGGGGCGGCGTTGGGCAGAGGGGCGGCACGGGTGAACGGAGTCACCTAGTGCAG | 12800 fluorescence intensity (a.u.)
GCAACTGTGTTTTCAATTCTGCAAATGCTATTCTCTGTTACGGAGTCACCTAGTGCAG | 11800 fluorescence intensity (a.u.)
GGGGTGGCGGCGGCGGCTGCGCGCGGGCGGTGGCGCGGGGCGGAGTCACCTAGTGCAG | 12000 fluorescence intensity (a.u.)
AATACTACCTCCGTTTTAAAATGTTTGACGCCGTTGATATCGGAGTCACCTAGTGCAG | 8440 fluorescence intensity (a.u.)
